Source: the emibetuzumab library of Makowski et al. (2022)
The list shows a part of the results. The hit rate among all sequences tested is not known here.

B1: VH:VL chains; a variant is named by its letters at X, in order (parent)
chain 1: QVQLVQSGAEVKKPGASVKVSCKASGYTFTDYXMHWVRQAPGQGLEWMGXVNPNXXXTTYNQKFEGRVTMTTDTSTSTAYMELRSLRSDDTAVYYCARXNXLDXWGQGTTVTVSS
chain 2: DIQMTQSPSSLSASVGDRVTITCSVSSSVSSIYLHWYQQKPGKAPKLLIYSTSNLASGVPSRFSGSGSGTDFTLTISSLQPEDFATYYCQVYSGYPLTFGGGTKVEIK

Variants of: B1
Experiment: yeast display scFab, FACS + sequencing
Details: with MET
In short: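 Antigen binding was called positive for sequences present in both antigen-positive samples and negative for those present only in the input. These calls came from deep sequencing, in two replicates, of round-3 sorted and input populations from a heavy-chain CDR mutant scFab yeast surface library. The library was first enriched twice magnetically on HGFR-Fc-coated Protein A beads and then by FACS, gating the top 50% antigen-positive cells after 3 h labelling at room temperature with 1 nM HGFR-Fc plus anti-Myc in PBSB with 1% milk.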

For ATGRADVY, which antigen binding call is on record?
Its antigen binding call is “no binding”.

For VEEASSWA, which antigen binding call is on record?
The antigen binding call was “no binding”.

How did the antigen binding call turn out when SGGGNDLA chain 1 R87K was run?
The antigen binding call was “no binding”.

With DRAGDSWA as the variant, how does the antigen binding call read?
The antigen binding call was “no binding”.

With YRAGDSWD as the variant, how does the antigen binding call read?
The antigen binding call was “binds”.

For YRRGDAWD, which antigen binding call is on record?
The antigen binding call was “binds”.

DRAGDSWD was tested. Which antigen binding call did it give?
The antigen binding call was “no binding”.

How did the antigen binding call turn out when YAAGSSWD was run?
The antigen binding call was “no binding”.

With YRAGSSWD as the variant, how does the antigen binding call read?
The antigen binding call was “binds”.

Which antigen binding call does the source give for YRRGASWD here?
The antigen binding call was “binds”.

For DETKGDWD, which antigen binding call is on record?
The antigen binding call was “no binding”.

YRARGAWD was tested. Which antigen binding call did it give?
Its antigen binding call is “binds”.

With YRAGGSWF as the variant, how does the antigen binding call read?
The antigen binding call was “binds”.

How did the antigen binding call turn out when YRRGDSWD was run?
The antigen binding call was “binds”.

YEGAASWF was tested. Which antigen binding call did it give?
Its antigen binding call is “no binding”.

With YRAKGSWD as the variant, how does the antigen binding call read?
Its antigen binding call is “binds”.

For VTGTGDWV, which antigen binding call is on record?
The antigen binding call was “no binding”.

How did the antigen binding call turn out when VEEEGSVV was run?
Its antigen binding call is “no binding”.

DAKEGDAV was tested. Which antigen binding call did it give?
The antigen binding call was “no binding”.

For DTGGGAWD, which antigen binding call is on record?
Its antigen binding call is “no binding”.

YRRGDSAD was tested. Which antigen binding call did it give?
Its antigen binding call is “binds”.

For FREGASWD, which antigen binding call is on record?
The antigen binding call was “no binding”.

For FRAGSSWD, which antigen binding call is on record?
Its antigen binding call is “binds”.

How did the antigen binding call turn out when YKARGSWD was run?
The antigen binding call was “binds”.

How did the antigen binding call turn out when VEAGSDGV was run?
The antigen binding call was “no binding”.

VEKEGDGV was tested. Which antigen binding call did it give?
Its antigen binding call is “no binding”.

With DTTGSASF as the variant, how does the antigen binding call read?
The antigen binding call was “no binding”.

With YRKENYGD as the variant, how does the antigen binding call read?
The antigen binding call was “no binding”.

With YRAGGYGD as the variant, how does the antigen binding call read?
The antigen binding call was “binds”.

With YRAGGVGD as the variant, how does the antigen binding call read?
Its antigen binding call is “binds”.

YKGRGSAY was tested. Which antigen binding call did it give?
Its antigen binding call is “binds”.

How did the antigen binding call turn out when VKGRGSAY was run?
The antigen binding call was “binds”.

VAGTGDVF was tested. Which antigen binding call did it give?
Its antigen binding call is “no binding”.

For YRGRTAAV, which antigen binding call is on record?
Its antigen binding call is “binds”.

With FRGRGFGV as the variant, how does the antigen binding call read?
Its antigen binding call is “binds”.

Which antigen binding call does the source give for FKGRGFGV here?
The antigen binding call was “no binding”.

YRGKSAAV was tested. Which antigen binding call did it give?
Its antigen binding call is “binds”.

How did the antigen binding call turn out when YRERTAAV was run?
The antigen binding call was “no binding”.

For YTGKSVAV, which antigen binding call is on record?
The antigen binding call was “no binding”.

How did the antigen binding call turn out when YRGRSAGV was run?
The antigen binding call was “binds”.

For DTREGAVV, which antigen binding call is on record?
The antigen binding call was “no binding”.

For VAGGDYLV, which antigen binding call is on record?
Its antigen binding call is “no binding”.

DKGGGDVA was tested. Which antigen binding call did it give?
Its antigen binding call is “no binding”.

Which antigen binding call does the source give for AGEGNSWA here?
The antigen binding call was “no binding”.

With VAGTGDGA as the variant, how does the antigen binding call read?
The antigen binding call was “no binding”.

How did the antigen binding call turn out when YRGRTAGV was run?
The antigen binding call was “binds”.

For VRGRDFGV, which antigen binding call is on record?
Its antigen binding call is “no binding”.

YRGRSFAV was tested. Which antigen binding call did it give?
The antigen binding call was “no binding”.

Which antigen binding call does the source give for DRGRDFGV here?
The antigen binding call was “no binding”.

Which antigen binding call does the source give for YAGRTAGV here?
Its antigen binding call is “no binding”.

Which antigen binding call does the source give for YRGRGFGV here?
The antigen binding call was “binds”.

How did the antigen binding call turn out when YRRRTAAV was run?
Its antigen binding call is “binds”.

How did the antigen binding call turn out when YRGRSFGV was run?
The antigen binding call was “binds”.

With SEARNDGA as the variant, how does the antigen binding call read?
Its antigen binding call is “no binding”.

How did the antigen binding call turn out when DAGGDAGD was run?
The antigen binding call was “no binding”.

For VTRGADAA, which antigen binding call is on record?
Its antigen binding call is “no binding”.

With AARADDSV as the variant, how does the antigen binding call read?
Its antigen binding call is “no binding”.

Which antigen binding call does the source give for YRTRGSLY here?
Its antigen binding call is “binds”.

With YRTRGSGY as the variant, how does the antigen binding call read?
Its antigen binding call is “binds”.
